Reference: the supplement of paper PMC9588786
Where a name gives a salt, the structure may show the parent alone. ± gives the standard deviation of the averaged measurements.
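Note: viability read as CCK-8 absorbance at 450 nm in cells co-exposed to the GPX4 inhibitor RSL3, relative to a 0.01% DMSO vehicle control.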

The compounds below were run on HT-1080 (assay: relative cell viability with RSL3 co-treatment (fraction of control); higher = stronger protection from RSL3-induced ferroptosis (higher viability)). Conditions: 10 µM.
For `O=C(NC[C@H](O)CO)c1ccncc1Nc1ccc(I)cc1F`, the relative cell viability was 0.803 ± 0.076.
`NC(=O)c1ccc(N(C(N)=O)c2c(F)cccc2F)nc1-c1ccc(F)cc1F` gave a relative cell viability of 0.733 ± 0.042.
Work on `Cn1c(=O)c(F)c(Nc2ccc(I)cc2F)c2c(=O)n(C[C@@H](O)CO)cnc21` yielded a relative cell viability of 0.71 ± 0.017.
Compound `CO[C@H]1C[C@@H]2CC[C@@H](C)[C@@](O)(O2)C(=O)C(=O)N2CCCC[C@H]2C(=O)O[C@H]([C@H](C)C[C@@H]2CC[C@@H](OCCO)[C@H](OC)C2)CC(=O)[C@H](C)/C=C(\C)[C@@H](O)[C@@H](OC)C(=O)[C@H](C)C[C@H](C)/C=C/C=C/C=C/1C` [Everolimus (RAD001)] has a relative cell viability of 0.607 ± 0.13.
Compound `CNC(=O)c1cc(Oc2ccc(NC(=O)Nc3ccc(Cl)c(C(F)(F)F)c3)cc2)ccn1` [Sorafenib Tosylate] has a relative cell viability of 0.317 ± 0.04.
Compound `CCN1/C(=C/C(C)=O)Sc2ccc(OC)cc21` has a relative cell viability of 0.76 ± 0.1.
`NC1(Cc2ccc(Cl)cc2)CCN(c2ncnc3[nH]ccc23)CC1` showed a relative cell viability of 0.473 ± 0.25.
In the case of `Cc1cc(N2CCOCC2)cc2[nH]c(-c3c(NC[C@@H](O)c4cccc(Cl)c4)cc[nH]c3=O)nc12`, the relative cell viability is reported as 0.987 ± 0.15.
For `CC(C)c1cnn2c(NCc3ccccc3)cc(NCCCCCCN)nc12`, the relative cell viability was 0.623 ± 0.085.
`N#Cc1c(Oc2ccc(F)c(NC(=O)Cc3cccc(C(F)(F)F)c3)c2)ccc2nc(NC(=O)C3CC3)sc12` gave a relative cell viability of 0.797 ± 0.032.
`O=c1c(-c2ccc(O)cc2)coc2cc(O)cc(O)c12` [Genistein] was tested, and the relative cell viability was 0.76 ± 0.07.
`CCc1cc(Nc2nccc(-c3c(-c4ccc(OC)c(C(=O)Nc5c(F)cccc5F)c4)nc4ccccn34)n2)c(OC)cc1N1CCC(N2CCN(S(C)(=O)=O)CC2)CC1` gave a relative cell viability of 0.55 ± 0.01.
Work on `Cc1nc(Nc2n[nH]c3c2CN(C(=O)N[C@H](CN(C)C)c2ccccc2)C3(C)C)c2sccc2n1` yielded a relative cell viability of 0.557 ± 0.032.
In the case of `COc1cc(Nc2ncc(F)c(Nc3ccc4c(n3)NC(=O)C(C)(C)O4)n2)cc(OC)c1OC` [R406 (free base)], the relative cell viability is reported as 0.79 ± 0.02.
Work on `CCc1cncnc1N1CCN(Cc2nc3ccc(C(F)(F)F)cc3[nH]2)CC1` yielded a relative cell viability of 0.653 ± 0.083.
Work on `FC(F)(F)c1ccc(/C=C/c2nc(COc3ccc(CCCCn4ccnn4)cc3)co2)cc1` [Mubritinib (TAK 165)] yielded a relative cell viability of 0.653 ± 0.1.
With `CNC(=O)c1cccc(-c2ccc3c(N4CCOC[C@@H]4C)nc(N4CCOC[C@@H]4C)nc3n2)c1` [Vistusertib (AZD2014)] the relative cell viability was 0.52 ± 0.18.
`O=C(NC(NC(=S)Nc1ccc(F)c([N+](=O)[O-])c1)C(Cl)(Cl)Cl)C(c1ccccc1)c1ccccc1` (stereo not drawn) was tested, and the relative cell viability was 0.62 ± 0.095.
With `Cc1c(CN2CCN(C(=O)[C@H](C)O)CC2)sc2c(N3CCOCC3)nc(-c3cnc(N)nc3)nc12` [Apitolisib (GDC-0980, RG7422)] the relative cell viability was 0.47 ± 0.09.
In the case of `S=C(NCc1ccc2c(c1)OCO2)N1CCN(c2ncnc3c2oc2ccccc23)CC1` [Amuvatinib (MP-470)], the relative cell viability is reported as 0.55 ± 0.072.
`O=C(O)c1ccc(-c2c[nH]c3ncc(-c4ccccc4)cc23)cc1C1CCCC1` showed a relative cell viability of 0.81 ± 0.017.
`Cc1ccc(Nc2nccc(N(C)c3ccc4c(C)n(C)nc4c3)n2)cc1S(N)(=O)=O` was tested, and the relative cell viability was 0.597 ± 0.15.
Work on `Cc1c(F)cc(C(=O)NC2CC2)cc1-c1ccc(C(=O)NCC(C)(C)C)cn1` yielded a relative cell viability of 0.563 ± 0.12.
`CO[C@@H](C(=O)N1Cc2[nH]nc(NC(=O)c3ccc(N4CCN(C)CC4)cc3)c2C1)c1ccccc1` showed a relative cell viability of 0.507 ± 0.1.
`CN1CCN(c2nc(C3=C(c4c[nH]c5ccccc45)C(=O)NC3=O)c3ccccc3n2)CC1` [Sotrastaurin] was tested, and the relative cell viability was 0.903 ± 0.042.
Work on `COCCOc1ccc2c(c1)ncn2-c1ccc2cccc(N3CCC(N)CC3)c2n1` yielded a relative cell viability of 0.82 ± 0.056.
Work on `O=C(NCCCNc1nc(Nc2cccc(NC(=O)N3CCCC3)c2)ncc1I)c1cccs1` yielded a relative cell viability of 0.657 ± 0.011.
`CC(C)n1nc(-c2ccc3oc(N)nc3c2)c2c(N)ncnc21` showed a relative cell viability of 0.787 ± 0.058.
In the case of `CC(C)CC(=O)Nc1n[nH]c2c1CN(C(=O)C1CCN(C)CC1)C2(C)C`, the relative cell viability is reported as 0.78 ± 0.069.
Work on `C=CC(=O)Nc1cccc(Nc2nc(Nc3ccc(Oc4ccnc(C(=O)NC)c4)cc3)ncc2F)c1` yielded a relative cell viability of 0.6 ± 0.056.
`O=c1cc(N2CCOCC2)oc2c(-c3ccccc3)cccc12` showed a relative cell viability of 0.76 ± 0.16.
Compound `Cc1cc2c(F)c(Oc3ncnn4cc(OC[C@@H](C)OC(=O)[C@H](C)N)c(C)c34)ccc2[nH]1` has a relative cell viability of 0.653 ± 0.095.
`CC[C@H](CO)Nc1nc(NCc2ccccc2)c2ncn(C(C)C)c2n1` [Roscovitine (Seliciclib,CYC202)] showed a relative cell viability of 0.793 ± 0.12.
In the case of `O=C(Nc1cccnc1)c1cc(-c2ccnc(F)c2)ccc1OCc1ccccc1`, the relative cell viability is reported as 0.627 ± 0.06.
Compound `COc1ccc(-c2ccc3c(N4CCOCC4)nc(N4C[C@@H](C)O[C@@H](C)C4)nc3n2)cc1CO` has a relative cell viability of 0.7 ± 0.07.
Compound `OCCn1cc(-c2cnc3nnn(Cc4ccc5ncccc5c4)c3n2)cn1` has a relative cell viability of 0.813 ± 0.09.
`CCS(=O)(=O)c1cccc(-c2cc(C(=O)NC3CCN(C)CC3)c(C)c3[nH]c4ncc(C)cc4c23)c1` showed a relative cell viability of 0.397 ± 0.046.
With `CCN1CCN(Cc2ccc(Nc3ncc(F)c(-c4cc(F)c5nc(C)n(C(C)C)c5c4)n3)nc2)CC1` the relative cell viability was 0.42 ± 0.026.
